The structures appear in SMILES notation. Hit rate of the full screen: of about 360,000 compounds, about 2,900 (0.81%) were called active. What follows is part of a selection rich in actives, with near analogues and random picks from the rest. Unmarked numbers belong to inactive results.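 Rule for the calls: active = inhibition above the mean inhibition across every tested compound plus 3 SD (cut at about 22% in these data); inactive = the rest.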

The target in the assay is Perilipin-5 (Homo sapiens) + 1-acylglycerol-3-phosphate O-acyltransferase ABHD5 (Homo sapiens) (UniProt Q00G26+Q8WTS1). The experiment in a line: blockers of ABHD5 binding to perilipin-5 – cell lysate, split luciferase complementation, luminescence, primary screen (AID 602281).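 Note: 0% = DMSO only wells and the 100% control is not disclosed.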 The settings on record: Split G. princeps luciferase complementation, 4 h, at 4 µM, active compounds read high.
Chain of Perilipin-5 (Homo sapiens) + 1-acylglycerol-3-phosphate O-acyltransferase ABHD5 (Homo sapiens) (Q00G26 whole entry, looked up): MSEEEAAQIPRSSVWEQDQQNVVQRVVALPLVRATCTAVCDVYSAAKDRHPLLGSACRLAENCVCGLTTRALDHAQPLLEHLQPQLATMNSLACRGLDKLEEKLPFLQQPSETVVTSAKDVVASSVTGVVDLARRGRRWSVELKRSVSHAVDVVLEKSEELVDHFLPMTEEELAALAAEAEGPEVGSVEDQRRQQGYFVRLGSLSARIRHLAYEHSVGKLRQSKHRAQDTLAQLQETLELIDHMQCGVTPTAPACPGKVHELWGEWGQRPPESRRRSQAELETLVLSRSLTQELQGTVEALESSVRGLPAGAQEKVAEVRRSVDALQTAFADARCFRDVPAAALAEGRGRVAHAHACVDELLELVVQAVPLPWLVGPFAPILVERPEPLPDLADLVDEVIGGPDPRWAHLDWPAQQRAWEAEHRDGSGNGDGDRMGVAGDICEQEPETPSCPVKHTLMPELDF
Chain of Perilipin-5 (Homo sapiens) + 1-acylglycerol-3-phosphate O-acyltransferase ABHD5 (Homo sapiens) (Q8WTS1 whole entry, looked up): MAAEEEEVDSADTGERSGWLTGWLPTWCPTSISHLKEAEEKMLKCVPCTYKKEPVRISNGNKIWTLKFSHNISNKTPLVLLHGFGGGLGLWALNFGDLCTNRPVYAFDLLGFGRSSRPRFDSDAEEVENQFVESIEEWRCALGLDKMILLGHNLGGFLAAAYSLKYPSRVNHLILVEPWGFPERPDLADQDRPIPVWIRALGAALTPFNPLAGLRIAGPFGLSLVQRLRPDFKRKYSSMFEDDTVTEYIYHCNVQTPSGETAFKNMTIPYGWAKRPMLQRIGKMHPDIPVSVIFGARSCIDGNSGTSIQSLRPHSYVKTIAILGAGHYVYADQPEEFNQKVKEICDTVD
In the case of `Cc1ccnc(NC(=O)CCC(=O)N(CC(=O)NCc2ccccc2)Cc2ccco2)c1`, the inhibition (in general, the drop in the measured response relative to a control, in per cent) is 1.15%. The value for `COc1ccc(C(=O)COC(=O)CN2C(=O)C3CC=CCC3C2=O)c(OC)c1` (centres undefined) was -4.32%; that for `COc1ccc(N(Cc2cc3ccc(C)cc3[nH]c2=O)S(=O)(=O)c2ccccc2)cc1` was -3.39%; that for `C=C1C(=O)[C@]23C[C@H]1CCC2[C@@]1(C)C(C[C@@H]3O)[C@](C)(C(=O)O)CC[C@@H]1O` (some centres undefined) was 36.1% (active). The same measure for `CC(=O)NC1CCN(CC(=O)Nc2nccs2)CC1`: 6.01%; for `CC1CC(C)CN(S(=O)(=O)c2cccc3nonc23)C1` (centres undefined): -3.19%; for `COc1ccccc1C(=O)Nc1nc2nc(-c3ccccc3)cc(=O)n2[nH]1`: -1.37%. For the compound `CC[C@]12c3[nH]c4cc(CCC(=O)N(C)C)ccc4c3CCN1C(=O)[C@@H](CC(=O)NCCCN(C)C)C[C@@H]2C(=O)N1CCN(C(=O)c2ccco2)CC1`, the inhibition was -4.19%. Consider `COc1ccc(CN2C(=O)C(CC(=O)NCCN3CCOCC3)CC(C(=O)N(C(C)C)C(C)C)=C2C)cc1` (centres undefined), for which the inhibition is -11%. The same measure for `COC(C/C=C/C(=O)[C@@H](C)OCc1ccccc1)OC`: 24.4% (active).

In the case of `O=C(N[C@H]1C/C=C\C(c2cccc(F)c2)N(Cc2ccccc2)C(=O)C1)OCC1c2ccccc2-c2ccccc21` (some centres undefined), the inhibition was -1.93%.

As for `Cc1cn(C)c(=O)n(C)c1=O`, the inhibition was -0.3%. Consider `Cc1cc(C)nc(NS(=O)(=O)c2ccc(N3C(=O)C4CCCCC4C3=O)cc2)n1` (centres undefined), for which the inhibition was -6.56%. The same measure for `CC1(Oc2ccccc2-c2ccno2)CCN(Cc2ccc(-c3ccccc3)o2)C1` (centres undefined): 24.9% (active); for `O=C(COC(=O)c1ncc(Cl)c(Cl)c1Cl)NCc1cccs1`: 0.28%; for `COc1ccc(C2SCCN2S(=O)(=O)c2ccccc2)cc1OC` (centres undefined): -4.96%. The same measure for `O=C(c1ccc2c(c1)C(=O)N(c1ccc(Cl)cc1)C2=O)N1CCN(c2ccccn2)CC1`: 0.95%. The same measure for `CCOC(=O)Cc1csc(NC(=O)CSc2nnc(-c3cccnc3)n2Cc2ccco2)n1`: 5.88%; for `Cc1cccc(C)c1NC(=O)C(Cl)C(=O)c1ccccc1` (centres undefined): 38.3% (active). On to `C[C@@H]1C[C@@H]2O[C@H]2/C=C\C=C\C(=O)Cc2c(Cl)c(O)cc(O)c2C(=O)O1`, for which the inhibition was 27.7% (active). The value for `Cc1cc2c(cc1S(=O)(=O)NCc1ccc(Cl)cc1)OCC(=O)N2` was 5.73%; that for `C/C(=N\NC(=O)c1ccc(C)cc1)C1C(=O)c2ccccc2C1=O` was 5.2%; that for `COc1cc(N2C(=O)c3ccccc3C2=O)c(Cl)cc1C(=O)OCC(=O)N1CCOCC1` was -1.51%. The same measure for `COc1ccc(S(=O)(=O)N2CCN(C(=O)NC3CCCCC3)CC2)cc1`: -2.23%; for `O=C(CCc1nnc2ccc(NCc3ccco3)nn12)Nc1cc(F)ccc1F`: 22.5% (active); for `Cc1ccc(-c2c(N)nc3ncccn23)cc1`: -3.59%. The value for `O=C(Nc1nonc1-c1ccc(Cl)cc1)c1ccco1` was -2.13%; that for `O=C(CSC1=NS(=O)(=O)c2cc(F)ccc2N1)Nc1ccccc1F` was -1.35%. For `CC(C)CCOc1ccc(C(=O)C[N+]2(C)CCOCC2)cc1`, the inhibition was 1.19%.

Take `Cc1ccc(-c2c3c(=O)n(C)c(=O)n(C)c3cn2-n2cnnc2)cc1`: the inhibition was 22.5% (active). The same measure for `COc1ccccc1NC(=O)COC(=O)Cc1ccc(S(=O)(=O)N2CCCCC2)s1`: 0.2%; for `COC1=NC2=NCCN2C(OC)=N1`: 7.21%. With `CC1CCCCC1NC(=O)CSc1nnc(-c2ccncc2)n1CCCN(C)C` (centres undefined), the inhibition was 3.79%. The value for `Cc1ccc(S(=O)(=O)Cn2nnnc2CN2CCN(Cc3ccc4c(c3)OCO4)CC2)cc1` was -0.76%; that for `CCc1ccc(C(=O)CSc2nnc(C)c(=O)[nH]2)cc1` was -3.63%. For `O=C(Cn1nc(C(=O)O)c2ccccc2c1=O)Nc1ccc(F)cc1`, the inhibition was 4.56%. The same measure for `COC(=O)C[C@H]1C[C@@H]2c3cc(N(C)C)ccc3O[C@@H]2[C@H](CO)O1`: 0.67%.

With `CCCC/C(C)=N/NC(=O)NC1CCCCC1`, the inhibition is -3.36%. The value for `COc1cccc2sc(N(CCCN(C)C)C(=O)C(c3ccccc3)c3ccccc3)nc12` was 43.5% (active). The same measure for `Cc1cc(O)ccc1-c1cc(C(=O)NCc2cc(C(F)(F)F)cc(C(F)(F)F)c2)[nH]n1`: -13.6%. The value for `c1ccc(-n2cccc2)c(N2CCCCC2)c1` was -0.7%.

`CCn1c(CNC(=O)c2ccc(OC)c(OC)c2)nnc1SCC(=O)Nc1ccccc1`: the inhibition was -3.29%. The same measure for `CCCC/C=C/c1cccc2nncn12`: -0.29%. The value for `COC(=O)c1nc(NC(=O)c2ccc(C(C)(C)C)cc2)n[nH]1` was 81.5% (active). The same measure for `COC(=O)/C=C\C(=O)Nc1cccc([N+](=O)[O-])c1`: 41% (active); for `CCOCCOC(=O)C1=C(C)N(C)C(=O)NC1c1ccccc1F` (centres undefined): 2.63%. Turning to `CCOc1ccc(NC(=S)NC(=O)/C=C/c2ccc(OC)cc2)c([N+](=O)[O-])c1`, the inhibition is 2.26%. The value for `CCC1(c2ccccc2)NC(=O)N(CC(=O)c2ccc3c(c2)OCO3)C1=O` (centres undefined) was 6.66%.

Turning to `O=C(N/N=C/C=C/c1ccco1)c1cccs1`, the inhibition was 36.5% (active). The value for `CC1CSc2nnc(CCc3ccccc3)n21` (centres undefined) was 0.6%; that for `O=C(Cc1ccccc1Cl)N1CCOCC1` was 1.3%; that for `CCC(C(=O)Nc1c(C)cccc1C)n1c(-c2cc(C)cs2)nc2ccccc21` (centres undefined) was -1.93%.

Take `O=C(/C=C(O)/C=C/c1ccc(O)cc1)/C=C/c1ccc(O)cc1`: the inhibition is 35.1% (active). The value for `COc1ccccc1NC(=O)CSc1nnc(Cn2nnc(-c3ccccc3)n2)n1-c1ccccc1` was 7.76%; that for `COc1ccc(-c2cnc3c(c2)C(=O)N([C@H](C)CO)C[C@@H](C)[C@H](CN(C)Cc2ccccc2)O3)cc1` was 4.36%. The value for `O=C(Nc1ccccc1N1CCCC1)c1ccc(F)c(S(=O)(=O)N2CCOCC2)c1` was -7.04%; that for `COC(C[C@@H](O)[C@H](C)[C@H](O)COCc1ccccc1)OC` was -4.38%. The value for `CCc1ccccc1S(=O)(=O)Cc1ccc(C(=O)NCCc2ccccc2)o1` was 0.54%; that for `COc1ccc(C2=NO[C@@H]3C(=O)N(Cc4ccccc4)C(=O)[C@H]23)cc1OC` was 3.37%.

The values are drawn from PubChem BioAssay AID602281 (The Scripps Research Institute Molecular Screening Center, 2012).
